Experimental data published in the supplement of paper PMC8975748.
Where a name gives a salt, the structure may show the parent alone.

Test system: Saccharomyces cerevisiae BY4741 SeMeCo community
Experiment: z-score of subpopulation abundance vs DMSO median, subpopulation auxotrophic for HLM; higher = larger share of this subpopulation than in DMSO controls
Conditions: 10 µM; 24 h; SM minimal medium; subpopulation (auxotrophy): HLM
Method: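 Fluorescent four-plasmid SeMeCo (self-establishing metabolically cooperating S. cerevisiae BY4741 community; plasmids pH-mRuby2, pL-mWasabi, pU-eCFP, pM-TagRFP657) was grown 24 h in minimal SM medium with each Selleck FDA-approved drug at 10 µM in 384-well plates. Cells were fixed and imaged by high-content confocal microscopy. For each auxotrophic subpopulation (and the prototroph), a z-score gives the deviation from the DMSO vehicle-control population median.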

Row | SMILES | z-score of subpopulation abundance
1 | Cc1cc(C(C#N)c2ccc(Cl)cc2)c(Cl)cc1NC(=O)c1cc(I)cc(I)c1O (centres undefined) [Closantel] | -0.4
2 | NCC(O)c1ccc(O)cc1 (racemic) [(+,-)-Octopamine HCl] | -0.75
3 | COC(=O)C1=CCCN(C)C1 [Arecoline HBr] | 0.28
4 | C[N+](C)(C)CCCCCCCCCC[N+](C)(C)C [Decamethonium Bromide] | -0.27
5 | Oc1cccc2cccnc12 [8-Hydroxyquinoline] | -0.08
6 | CN1[C@@H]2CC[C@H]1C[C@@H](OC(=O)C(CO)c1ccccc1)C2 (some centres undefined) [Atropine sulfate monohydrate] | -0.94
7 | CN[C@@H]1[C@@H](O)[C@@H](O[C@@H]2[C@@H](O)[C@H](O[C@H]3O[C@H](CN)CC[C@H]3N)[C@@H](N)C[C@H]2N)OC[C@]1(C)O.CN[C@@H]1[C@@H](O)[C@@H](O[C@@H]2[C@@H](O)[C@H](O[C@H]3O[C@H]([C@@H](C)N)CC[C@H]3N)[C@@H](N)C[C@H]2N)OC[C@]1(C)O.CN[C@@H]1[C@@H](O)[C@@H](O[C@@H]2[C@@H](O)[C@H](O[C@H]3O[C@H]([C@@H](C)NC)CC[C@H]3N)[C@@H](N)C[C@H]2N)OC[C@]1(C)O [Gentamicin Sulfate] | 0.75
8 | CN(C)C(=O)Oc1cccc([N+](C)(C)C)c1 [Neostigmine Bromide] | -0.52
9 | CCCCCCCCCCCCCCCC[n+]1ccccc1 [Cetylpyridinium Chloride] | 67.8
10 | COc1ccc(C=O)cc1 [p-Anisaldehyde] | -0.78
11 | CC1(C)SC2C(N)C(=O)N2C1C(=O)O (centres undefined) [6-Aminopenicillanic acid] | -0.43
12 | COc1ccc2c3c([nH]c2c1)C(C)=NCC3 [Harmaline] | 2.63
13 | C[CH2][Hg][S]c1ccccc1C(=O)[O-].[Na+] [Thimerosal] | 131
14 | CC(=O)OCC1=C(C(=O)O)N2C(=O)C(N)C2SC1 (centres undefined) [7-Aminocephalosporanic acid] | -0.1
15 | N#Cc1nn(-c2c(Cl)cc(C(F)(F)F)cc2Cl)c(N)c1[S+]([O-])C(F)(F)F (centres undefined) [Fipronil] | 0
16 | COc1ccc2c(c1)[C@]13CCCC[C@@H]1[C@H](C2)N(C)CC3 [Dextromethorphan hydrobromide hydrate] | 0.03
17 | C=CC[C@]1(O)CC[C@H]2[C@@H]3CCC4=CC(=O)CCC4=C3C=C[C@@]21C [Altrenogest] | -0.47

Row | SMILES | z-score of subpopulation abundance
18 | CCOC(=O)Nc1ccc(NCc2ccc(F)cc2)cc1N [Retigabine 2HCl] | -0.02
19 | CC(C)=CCOc1c2occc2cc2ccc(=O)oc12 [Imperatorin] | 1.2
20 | CC[C@H]1CN2CC[C@]3(C(=O)Nc4ccccc43)[C@@H]2C[C@@H]1/C(=C\OC)C(=O)OC [Rhynchophylline] | 1.16
21 | CC[C@@H](C(N)=O)N1CCCC1=O [Levetiracetam] | 0.21
22 | COc1ccc2[nH]cc(CCN)c2c1 [5-Methoxytryptamine] | 0.21
23 | O=c1[nH]c2ccccc2n1CCCN1CCC(n2c(=O)[nH]c3cc(Cl)ccc32)CC1 [Domperidone] | 1.97
24 | CN(C)[C@@H]1C(=O)C(C(N)=O)=C(O)[C@@]2(O)C(=O)C3=C(O)c4c(O)ccc(Cl)c4[C@@](C)(O)[C@H]3C[C@@H]12 [Chlortetracycline HCl] | -0.55
25 | CC(C)(O)C(Cl)(Cl)Cl [Chlorobutanol] | -0.04
26 | Oc1cc(Cl)ccc1Oc1ccc(Cl)cc1Cl [Triclosan] | 1.15
27 | NCCc1c[nH]c2ccc(O)cc12 [Serotonin HCl] | -0.77
28 | C[C@H]1O[C@H](O[C@H]2[C@H](O)[C@@H](O)[C@@H](O)[C@H](O)[C@@H]2O)[C@@H](N)C[C@@H]1NC(=N)C(=O)O [Kasugamycin hydrochloride] | -0.54
29 | Cc1cc(O)ccc1Cl [Chlorocresol] | -0.58
30 | C=CCN1C[C@H](C(=O)N(CCCN(C)C)C(=O)NCC)C[C@@H]2c3cccc4[nH]cc(c34)C[C@H]21 [Cabergoline] | -0.2
31 | C=CN1CCCC1=O.II [Povidone iodine] | 0.98
32 | CCN(C)C(=O)Oc1cccc([C@H](C)N(C)C)c1 [Rivastigmine] | -0.03
33 | N[C@@H]1C[C@H]1c1ccccc1 [Tranylcypromine (2-PCPA) HCl] | 0.39
34 | CCOC(=O)Nc1ccc(NCc2ccc(F)cc2)cc1N [Retigabine] | 0.18
